From PubChem BioAssay (NCATS) come the findings set out here.

The nature of assay [1]: qHTS Assay for Identification of Small Molecule Antagonists for NFkB Signaling Pathway (AID 895; active = well fitted inhibition curve with a large enough effect in the signal ratio, with a control signal flat, not every such curve was filed as active; the % refers to the signal ratio; note: potency is the fitted concentration of half-maximal effect). Summed up:
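NFkB-bla ME-180 cervical carcinoma cells with beta-lactamase reporter under NFkB response element; compounds added, then TNF alpha at 10 pM final (EC50), 5 h at 37 C. LiveBLAzer substrate 2 h, room temperature; emission 460/530 nm at 405 nm excitation.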

Assay [2] deals with Cytochrome P450 2C9 (Homo sapiens) (UniProt P11712). Description: qHTS Assay for Inhibitors and Substrates of Cytochrome P450 2C9 (AID 883). Note: nearly all actives have a fitted effect of over 60% in size. Note: potency is the fitted concentration of half-maximal effect. Summed up: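 Human CYP2C9 (10nM) hydroxylated Luciferin-H (100uM, at its KM) to luciferin in 25mM KPO4. Compound was preincubated 10 min at 37C, then NADPH regeneration started a 60 min reaction at 37C. Luminescence was read after detection reagent, normalized to 57uM sulphaphenazole.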

The target in assay [3] is Cytochrome P450 3A4 (Homo sapiens) (UniProt P08684). Kind of assay: qHTS Assay for Activators of Cytochrome P450 3A4 (AID 885). Note: nearly all actives have a fitted effect of over 65% in size. Summed up:
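20nM CYP3A4 + 25uM Luciferin-PPXE (=KM), 200mM KPO4; cpd 10 min RT; NADPH regen, 60 min RT; stop w/ detection buffer, 20 min; luminescence. Normalized to 57 uM ketoconazole.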

For assay [4], the target named is Cytochrome P450 2D6 (Homo sapiens) (UniProt P10635). Kind of assay: qHTS Assay for Inhibitors and Substrates of Cytochrome P450 2D6 (AID 891). Note: nearly all actives have a fitted effect of over 60% in size. Note: potency is the fitted concentration of half-maximal effect. Summed up:
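Human CYP2D6 (5 nM) with 30 uM Luciferin-ME EGE (at Km) in 100 mM KPO4, compound preincubated 10 min, then NADPH regeneration system for 60 min at room temperature. Luciferin read by luminescence; normalized to 1.43 uM quinidine.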

The target of assay [5] is Cytochrome P450 3A4 (Homo sapiens) (UniProt P08684). Kind of assay: qHTS Assay for Inhibitors and Substrates of Cytochrome P450 3A4 (AID 884). Note: nearly all actives have a fitted effect of over 50% in size. Note: potency is the fitted concentration of half-maximal effect. Summed up:
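20 nM human CYP3A4 with 25 uM Luciferin-PPXE (at KM) in 200 mM KPO4, preincubated 10 min with compound; NADPH regeneration started a 60 min RT reaction. Luciferin detected by luminescence, normalized to 57 uM ketoconazole as full inhibition.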

Assay [6] in a line: Cellular Toxicity (caspase-3) H-4-II-E (AID 663).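 Note: cells exposed to compound for 16 hr before readout.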 Summed up:
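Luminescence from caspase-cleaved aminoluciferin substrate, read 20 min after reagent addition, reports caspase 3/7 activation in rat H-4-II-E cells after 16 hr compound exposure. Normalized to DMSO (basal) and 100 uM tamoxifen (100%); AC50 from Hill fits.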

The nature of assay [7]: Cellular Toxicity (caspase-3) Hek293 (AID 664).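 Note: cells exposed to compound for 16 h at 37 °C before readout.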 Put shortly:
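Cells plated, 5 hr at 37 °C; compounds added; 16 hr at 37 °C; Caspase-Glo 3/7 reagent, 20 min RT; luminescence read. Activation expressed relative to DMSO and 100 uM tamoxifen, AC50 by Hill model.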

A short description of assay [8]: Cellular Toxicity (caspase-3) N2a (AID 665).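 Note: compound exposure lasted 16 h at 37 °C before readout.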 Summed up:
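N2a cells, 1500/well, 5 h settle at 37 °C; cpd 16 h, 37 °C; Caspase-Glo 3/7, 1 h RT; luminescence. Norm: DMSO = 0, 10 uM staurosporine = 100%. AC50, Hill fit.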

Assay [9] is described as follows: Cellular Toxicity (caspase-3) NIH 3T3 (AID 666). Put shortly:
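Luminescence from aminoluciferin released by caspase-3/7 cleavage of a peptide substrate served as read-out. Mouse fibroblast NIH 3T3 cells were exposed to compounds over a concentration range for 16 hours, and AC50 values came from standard Hill modelling.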

The nature of assay [10]: Cellular Toxicity (caspase-3) Renal Proximal Tubule (AID 667).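 Note: cells exposed to compound for 16 hours at 37 °C before detection.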 Summed up: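 Freshly isolated primary rat kidney proximal tubule cells, 1000/well, treated 16 hr at 37 °C, then Caspase-Glo 3/7 luminescence after 1 hr. Normalized to DMSO and 10 uM staurosporine; AC50 from Hill fit.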

“And” between values parts separate entries of the source, which are not always exact repeats. Identical values can stand only once. Results filed as inconclusive are left out. The source made the active and inactive calls. Unless noted, calls come from the whole dose curve; as a rule, active = well fitted curve in the direction sought with a large enough effect; inconclusive = small, poorly fitted or top-dose-only effect, or another doubt; inactive = no such curve, though single readings can be large; an effect the other way counts as inactive or inconclusive.

Sequence of Cytochrome P450 2D6 (Homo sapiens) (P10635 whole entry, looked up): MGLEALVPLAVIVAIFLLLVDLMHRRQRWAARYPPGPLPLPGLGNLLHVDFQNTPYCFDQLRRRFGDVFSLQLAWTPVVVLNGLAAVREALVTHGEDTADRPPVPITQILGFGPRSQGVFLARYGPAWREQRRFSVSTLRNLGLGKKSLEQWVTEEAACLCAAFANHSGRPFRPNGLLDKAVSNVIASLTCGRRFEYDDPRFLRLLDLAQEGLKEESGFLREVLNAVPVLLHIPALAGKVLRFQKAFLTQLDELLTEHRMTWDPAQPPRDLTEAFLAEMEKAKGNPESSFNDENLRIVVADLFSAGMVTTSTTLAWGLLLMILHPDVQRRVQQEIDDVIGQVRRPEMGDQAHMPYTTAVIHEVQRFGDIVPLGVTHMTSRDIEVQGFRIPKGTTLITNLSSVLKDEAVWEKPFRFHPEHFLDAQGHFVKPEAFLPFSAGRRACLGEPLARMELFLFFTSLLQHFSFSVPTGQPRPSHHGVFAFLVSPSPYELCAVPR
Sequence of Cytochrome P450 3A4 (Homo sapiens) (P08684 whole entry, looked up): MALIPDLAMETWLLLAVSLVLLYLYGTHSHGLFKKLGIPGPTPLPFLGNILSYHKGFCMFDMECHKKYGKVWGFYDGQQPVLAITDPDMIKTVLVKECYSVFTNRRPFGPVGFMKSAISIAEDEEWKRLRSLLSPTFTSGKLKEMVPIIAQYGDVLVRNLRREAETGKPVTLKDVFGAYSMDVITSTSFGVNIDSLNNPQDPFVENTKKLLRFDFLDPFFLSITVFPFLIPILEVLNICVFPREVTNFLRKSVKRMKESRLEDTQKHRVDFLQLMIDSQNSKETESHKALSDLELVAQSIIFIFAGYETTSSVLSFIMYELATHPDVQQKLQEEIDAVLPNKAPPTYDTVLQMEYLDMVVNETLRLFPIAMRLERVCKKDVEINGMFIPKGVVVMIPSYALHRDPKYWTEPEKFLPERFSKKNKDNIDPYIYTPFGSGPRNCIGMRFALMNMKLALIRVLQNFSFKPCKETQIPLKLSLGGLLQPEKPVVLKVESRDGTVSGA
Sequence of Cytochrome P450 2C9 (Homo sapiens) (P11712 whole entry, looked up): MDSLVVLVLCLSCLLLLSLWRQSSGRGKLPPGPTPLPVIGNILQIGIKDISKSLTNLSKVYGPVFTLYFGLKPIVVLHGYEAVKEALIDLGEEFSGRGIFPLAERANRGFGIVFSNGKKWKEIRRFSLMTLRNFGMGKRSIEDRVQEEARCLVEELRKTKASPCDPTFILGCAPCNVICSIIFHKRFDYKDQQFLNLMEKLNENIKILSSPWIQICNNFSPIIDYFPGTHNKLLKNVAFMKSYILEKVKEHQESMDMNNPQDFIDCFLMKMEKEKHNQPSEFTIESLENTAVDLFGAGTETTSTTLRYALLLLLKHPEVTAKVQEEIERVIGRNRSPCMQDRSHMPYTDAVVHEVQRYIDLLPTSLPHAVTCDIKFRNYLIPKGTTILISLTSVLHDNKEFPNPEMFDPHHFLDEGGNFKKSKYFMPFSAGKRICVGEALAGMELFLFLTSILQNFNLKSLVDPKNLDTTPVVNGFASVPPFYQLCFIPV

For `Cc1cnc(NC(=O)C2=C(O)c3ccccc3S(=O)(=O)N2C)s1`, the Potency entry in [1] was “inactive”.

As for `CCCCNc1cc(C(=O)O)cc(S(N)(=O)=O)c1Oc1ccccc1`, in [1], the Potency entry was “inactive”.

On to `CCOC(=O)C1=C[C@@]2(CC)CCCN3CCc4c(n1c1ccccc41)[C@H]32`, for which the Potency result in assay [2] was “inactive”. Moreover, the outcome in [3] was inactive. In [4], the Potency is 39.8 µM (active) and 6.31 µM (active).

Consider `CCN(c1ccccc1)c1cc(NC)[n+](C)c(C)n1`, for which the Potency in assay [4] was 3.98 µM (active).

For `CCc1ccc(CCOc2ccc(CC3SC(=O)NC3=O)cc2)nc1` (stereo unspecified), the call in assay [3] was inactive.

For `C1COC(NC(C2CC2)C2CC2)=N1`, in assay [2], the Potency result is “inactive”. Besides, the compound was classed as inactive in assay [3]. Also, in assay [4], the Potency is 0.398 µM (active).

Consider `Cc1oncc1C(=O)Nc1ccc(C(F)(F)F)cc1`, for which, in assay [3], the compound was called inactive. Besides, the Potency entry in assay [4] and in [1] was “inactive” throughout.

Regarding `O=c1n(CCCN2CCN(c3cccc(Cl)c3)CC2)nc2ccccn12`, the Potency result in assay [5] was “inactive”.

Regarding `O=C1CCc2cc(OCCCCc3nnnn3C3CCCCC3)ccc2N1`, the call in [3] was inactive. Further, the Potency result in [4] was “inactive”.

With `NC(=O)c1ccc(-c2nc(-c3ccc4c(c3)OCO4)c(-c3ccccn3)[nH]2)cc1`, the call in assay [3] was inactive.

`NS(=O)(=O)c1cc2c(cc1Cl)NC=NS2(=O)=O`: the call in assay [6], in assay [7], in assay [8], in assay [9] and in [10] was inactive.

With `NC(=O)c1cnccn1`, the call in assay [6], in [7], in [8], in [9] and in [10] was inactive. The Potency result in [2], in [5] and in assay [4] was “inactive” throughout.

In the case of `CCOC(=O)N1CCC(=C2c3ccc(Cl)cc3CCc3cccnc32)CC1`, the Potency result in assay [1] is “inactive”.

Take `CC(C[N+](C)(C)C)OC(N)=O` (stereo unspecified): the Potency result in assay [5] was “inactive”.

For the compound `CCn1cc(C(=O)O)c(=O)c2cc(F)c(N3CCNC(C)C3)c(F)c21` (stereo unspecified), the Potency result in [5] was “inactive”.

For the compound `Nc1ccc(S(=O)(=O)Nc2ccnn2-c2ccccc2)cc1`, in assay [3], the compound was called inactive. Also, in assay [1], the Potency was 7.08 µM (active).

On to `NNCCc1ccccc1`, for which, in assay [3], the result was inactive. For the same compound, the Potency in assay [4] is 6.31 µM (active) and 2.51 µM (active).

Regarding `CCN(CC)CCCC(C)Nc1nc(C)cc(Nc2ccc3nc(C)cc(N)c3c2)n1` (stereo unspecified), the Potency entry in assay [5] is “inactive”.

As to `CC(=O)Oc1ccccc1C(=O)O`, the call in [6], in assay [7], in assay [8], in assay [9] and in assay [10] was inactive. Moreover, the Potency result in assay [2], in assay [5] and in assay [4] was “inactive” in each case.

Regarding `N[C@@H]1CONC1=O`, in assay [2], the Potency entry was “inactive”. For the same compound, the outcome in assay [3] was inactive.

In the case of `O=c1[nH]cnc2[nH]ncc12`, the compound was called inactive in assay [6], in assay [7], in [8], in [9] and in [10]. The Potency result in assay [2], in assay [5] and in [4] was “inactive” in each case.

For the compound `NC(N)=NC(=O)c1nc(Cl)c(N)nc1N`, the compound was classed as inactive in assay [6], in [7], in assay [8], in assay [9] and in assay [10]. The Potency result in assay [5] and in assay [1] was “inactive” each time.

For `CCCC(CCC)C(=O)O`, the compound was classed as inactive in assay [7], in assay [8], in assay [9] and in assay [10]. Moreover, the Potency result in assay [5] is “inactive”.

For the compound `OC(CN1CCC(Cc2ccc(F)cc2)CC1)c1ccc(Cl)cc1` (stereo unspecified), the Potency result in assay [5] is “inactive”.

As to `Cc1ccc(N(CC2=NCCN2)c2cccc(O)c2)cc1`, the Potency in assay [4] was 3.16 µM (active) and 794 nM (active).

On to `C[C@]12CCC(=O)C=C1CC[C@@H]1[C@@H]2[C@@H](O)C[C@@]2(C)[C@H]1CC[C@]2(O)C(=O)CO`, for which the call in [3] was inactive. Besides, in assay [1], the Potency was 0.0141 µM (active).

As for `Cn1cnc([N+](=O)[O-])c1Sc1ncnc2nc[nH]c12`, the compound was called inactive in [6], in assay [7], in [8], in assay [9] and in [10]. In [1], the Potency result is “inactive”.

As to `CC(C)NCC(O)COc1ccc(COCCOC(C)C)cc1` (stereo unspecified), the Potency entry in assay [5] was “inactive”.

On to `COc1ccc2nc(S(=O)Cc3ncc(C)c(OC)c3C)[nH]c2c1` (stereo unspecified), for which the Potency result in [2] and in [4] was “inactive” in each case. For the same compound, in assay [3], the result was inactive.

For the compound `CC(C)(Sc1ccc(CCN(CCCCC2CCCCC2)C(=O)NC2CCCCC2)cc1)C(=O)O`, the Potency in [2] is 31.6 µM (active); in assay [5] it was 3.98 µM (active); in [1], 14.1 µM (active). Further, in assay [3], the compound was classed as inactive. Also, the Potency result in assay [4] was “inactive”.

As to `Clc1cccc(Cl)c1NC1=NCCN1`, the Potency in [2] is 7.94 µM (active).

For the compound `Nc1nc2c(ncn2COCCO)c(=O)[nH]1`, the Potency entry in assay [5] is “inactive”.

With `N=c1nc(N2CCCCC2)cc(N)n1O`, the Potency entry in assay [2] and in assay [4] was “inactive” in each case.
